# Screening data: PubChem BioAssay, National Center for Advancing Translational Sciences (NCATS)
# HT1080 IDH1KD tx – toxicity to HT-1080 IDH1 knockdown cells (counter line) | Potency, µM (titrated, usually from 46.1 µM), inactives show at the top dose activity, negative = toxicity, actives largely listed as cytotoxic | actives 2% (n = 360,000) | HT-1080 IDH1 knockdown viability, ATP luminescence, 48 h;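 further: 0% = DMSO wells and -100% = cell-free medium wells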
#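 HT-1080-IDH1KD cells (IDH1 knocked down), 750/well in RPMI with 5% FBS, treated with compound 48 h at 37 degrees C. Viability by CellTiter-Glo luminescence, normalised to DMSO and no-cell wells; concentration-response curves classed.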
# DT40 TDP1 no CPT – qHTS for Inhibitors of human tyrosyl-DNA phosphodiesterase 1 (TDP1): qHTS in cells in absence of CPT; DT40 Tdp1-/- hTDP1 cells, no CPT, ATP luminescence, 48 h; Potency, µM (series often up to 46.2 µM), for inactives: at the highest dose activity change, negative = growth inhibition, most hits filed as inhibitors; actives 15% (n = 420,000); further: on the % scale 0 is the no-effect control and ±100 the full control effect; nearly all actives have a fitted effect of over 55% in size
#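 Growth kinetics read by CellTiter-Glo luminescence after ≥48 hr at 37 °C. Cells: DT40 Tdp1-/- stably carrying human TDP1, 400 per well, compound exposure in the absence of CPT (DMSO vehicle).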
# TDP1 cell CPT – DT40-hTDP1 cell growth loss with CPT; chicken DT40 Tdp1-/-;hTDP1 cells + 20 nM CPT, ATP luminescence, 48 h; Potency, µM (doses to about 46.2 µM), without a hit: at the top dose activity change, negative = growth inhibition, actives largely listed as inhibitors; actives 12% (n = 420,000); AID 686979; further: on the % scale 0 is the no-effect control and ±100 the full control effect; nearly all actives have a fitted effect of over 55% in size
#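 Cell growth measured by CellTiter-Glo luminescence after a minimum 48 h, 37 C compound exposure with 20 nM CPT in Tdp1-knockout DT40 cells stably expressing hTDP1, seeded 400/well; qHTS titration format.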
# TGFb inhibitor – blocks TGF-b signaling. HepG2 CAGA-GFP TGF-b/SMAD3 reporter, GFP fluorescence, 18 h; TGF-beta stimulated, 500 pg/mL final. AID 588855. Potency, µM (highest dose often 46.1 µM), inactives show at the highest dose activity, negative = inhibition, actives largely listed as inhibitors. actives 1.2% (n = 410,000); further: on the % scale 0 is the no-effect control and ±100 the full control effect; nearly all actives have a fitted effect of over 65% in size
#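 Cell-based qHTS in HEPG2 carrying a CAGA-GFP Smad reporter; compounds added before 500 pg/mL final TGF-beta, 18 h incubation at 37 degrees C, GFP fluorescence quantified per cell by imaging cytometry.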
# HT1080NT lethal – kills 2HG-producing HT-1080-NT fibrosarcoma cells; AID 686970; actives 1.6% (n = 360,000); HT-1080-NT fibrosarcoma viability, CellTiter-Glo ATP luminescence, 48 h; Potency, µM (titrated, usually from 46.1 µM), inactives show at the top dose activity, negative = less viability, actives largely listed as cytotoxic;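 further: NT is the 2HG producing partner of a matched IDH1 knockdown line; 0% = DMSO-treated cells and -100% = media-only wells without cells; nearly all actives have a fitted effect of over 55% in size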
#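 Viability of the 2HG-overproducing fibrosarcoma line after 48 hours of compound exposure at 37 degrees C was determined by luminescence with CellTiter-Glo, and concentration-effect curves were then fitted and categorized.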
# HepG2 viability – counter-screen for TGF-b inhibitors: cytotoxicity in HepG2 cells; HepG2 CAGA-GFP viability, ATP luminescence, 18 h; actives 0.76% (n = 410,000); AID 588856; Potency, µM (series often up to 46.1 µM), for inactives: top-dose activity change, negative = cytotoxicity, usual class: cytotoxic
#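 CellTiter-Glo luminescence gave cytotoxicity after 18 hours at 37 degrees C. The cells were HepG2 CAGA-GFP in 1% FBS DMEM, stimulated with 500 pg/mL TGF-beta after compound addition. %Activity was normalised to no-cell wells (complete cell-killing) and DMSO (no toxicity), and curves were fitted and classified.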
# * hit, by the source's call; ? = inconclusive; . = no result shown. This is a sample that favours compounds with a hit; in the whole collection about 17% have one here. The call rests on the fitted dose curve; in most records, active means well fitted curve in the direction sought with a large enough effect; inconclusive means small, poorly fitted or top-dose-only effect, or another doubt; inactive means no such curve, though single readings can be large; an effect the other way counts as inactive or inconclusive. Potency means the concentration at half of the fitted maximal effect.
SMILES,HT1080 IDH1KD tx,DT40 TDP1 no CPT,TDP1 cell CPT,TGFb inhibitor,HT1080NT lethal,HepG2 viability
CCOC(=O)C(C)Sc1nnc(-c2c[nH]c3ccccc23)n1C (stereo not drawn),3%,?,?,-6%,-20%,-3%
CCOc1ccc2c(c1)n([O-])c1c([n+]2=O)CCCC1,10%,?,13µM*,-3%,2%,0%
O=C(CCc1ccccc1)NNC(=O)c1ccncc1,1%,-5%,-4%,32%,11%,0%
CCCCNC(=O)Nc1ccc2c(c1)N(C)C(=O)c1ccccc1S2,-29%,16µM*,?,?,-30%,-31%
C#CCCc1cscc1/C=[N+](\[O-])c1ccc(C(=O)OCC)cc1,-9%,?,23µM*,16%,-7%,-3%
CCOC(=O)CCC(=O)Nc1ccc([N+](=O)[O-])cc1C,14%,-5%,-5%,-1%,?,1%
O=C(COc1ccc(F)c(Cl)c1)Nc1ccc(N2CCOCC2)cc1,-6%,?,16µM*,5%,-4%,19%
COc1cc2c(N3CCN(C(=O)Nc4ccc(OC(C)C)cc4)CC3)ncnc2cc1OCCCN1CCCCC1,.,21µM*,?,.,.,.
O=C(OCCCc1cc2ccccc2c(=O)o1)c1ccc2c(c1)OCO2,-1%,?,-10%,-7%,-1%,-16%
COc1ccc(CC2(CO)COc3ccccc3C2=O)cc1 (stereo not drawn),?,16µM*,?,-8%,?,4%
COc1ccccc1CNS(=O)(=O)c1cc(C)ccc1OC,-1%,-2%,-5%,0%,7%,1%
CNC(=O)CN(C1CCCCC1)S(=O)(=O)c1ccc(F)cc1,12%,-7%,-7%,-29%,9%,0%
C[C@@H]1CN([C@H](C)CO)C(=O)CCCn2nncc2CO[C@H]1CN(C)C(=O)Nc1ccc(N2CCN(C)CC2)cc1,-6%,10%,?,-5%,-1%,-9%
O=C(/C=C/C=C/c1ccccc1)CC1(O)C(=O)N(CCc2ccccc2)c2ccccc21 (stereo not drawn),-14%,18µM*,21µM*,?,-1%,-95%
CCn1c(SCC(=O)N2CCCc3ccccc32)nc2cccnc21,0%,18µM*,?,-2%,6%,-46%
COc1cc2[nH]c(=S)n(C3CCN(Cc4ccccc4)CC3)c(=O)c2cc1OC,5%,18µM*,?,-7%,4%,-4%
COc1ccccc1C(=O)c1c(N)c(-c2nc(-c3ccccc3)cs2)c2ccccn12,.,21µM*,18µM*,0%,.,0%
FC(F)(F)c1cccc(-n2cc(-c3ccccc3)c3c(N4CCCCC4)ncnc32)c1,.,23µM*,?,-1%,.,-3%
Cc1ccc(C(=O)Nc2ccccc2C(=O)OCc2cc(=O)n3nc(C4CC4)sc3n2)cc1,.,-12%,6%,18%,.,2%
Cc1ccc(NC(=O)C2c3ccccc3Oc3ccccc32)c(C)c1,-2%,1%,-19%,1%,1%,3%
CC(=O)c1cccc(NC(=O)CCc2c(C)nc3c(-c4ccc(F)cc4)c(C)nn3c2C)c1,.,?,2.6µM*,-2%,.,-3%
CCOC(=O)N1CCN(Cc2nc(N)nc(Nc3ccc(Oc4ccccc4)cc3)n2)CC1,?,16µM*,?,?,16µM*,-5%
